Out of some 270,000 compounds screened, about 1,100 (0.41%) were called active. Inconclusive results (about 3%) are left out. The call rests on the fitted dose curve. For the sample, actives were picked, then their nearest neighbours and some compounds at random.
Potency means the concentration at half of the fitted maximal effect.

The experiment is described as follows: qHTS Assay for Inhibitors of Influenza NS1 Protein Function. Further: actives are rising curves; nearly all actives have a fitted effect of over 50% in size. The settings on record: series mostly up to 46.1 µM; activity, positive = more growth: at the top concentration. An excerpt:
NIH Chemical Genomics Center [NCGC]
NIH Molecular Libraries Probe Centers Network [MLPCN]
Assay Submitter (PI): Daniel Engel
Influenza is a world-wide public health problem and emerging forms of the virus have the potential to cause a pandemic of equal or greater magnitude to the outbreaks recorded in 1918, 1957 or 1968. Vaccine development is proceeding and there also exist two classes of anti-influenza compounds. However these therapeutic modalities are neither fully effective nor widely enough available to fulfill global needs. In addition their potential usefulness against newly emergent strains is not known. Efforts are needed to develop novel agents against influenza virus, including broad-spectrum agents. Identification of small molecules that inhibit NS1 function either directly or by interfering with specific cellular pathways may be a key to increasing our defense against the virus.
We have miniaturized and optimized a cell based assay in which NS1 from influenza A is expressed in the budding yeast S. cerevisiae. NS1 is a multi-functional protein that counters the host innate immune response and facilitates viral versus cellular gene expression. Expression of NS1 causes a pronounced slow growth phenotype in yeast due to its intrinsic molecular activities. Small molecules that suppress the slow growth phenotype can be identified by a straightforward growth recovery assay using optical density (OD) as the measurement. The same yeast strain not expressing NS1 was used as positive control in the yeast growth recovery assay.
The yeast S. cerevisiae control and NS1 expressing cells were kindly supplied by laboratory of Dr. Daniel Engel, University of Virginia. Yeast starter cultures were stored in single use aliquots at -80C.
1. Yeast culture medium per liter: 1.2 g Yeast Nitrogen Base (w/out amino acids and Ammonium Sulphate), 5.0g Ammonium Sulphate, 0.77g -URA DO (drop-out) Supplement, adjust pH to 6.0. Adjust to 2% glucose prior to inoculating with yeast.
2. Yeast assay medium: 1.2 g Yeast Nitrogen Base (w/out amino acids and Ammonium Sulphate), 5.0g Ammonium Sulphate, 0.77g -URA DO (drop-out) Supplement, adjust pH to 6.0. Adjust to 2% D-galactose prior to inoculating with yeast.
1. Inoculate 100 mls of yeast culture medium with 1 ml of frozen yeast aliquote. Incubate overnight at 30C, 250RPM.
2. Harvest overnight culture at 4000 RPM and wash pellet with 15 mls H2O 3x.
3. Re-suspend washed pellet in 10 mls of yeast assay medium.
4. Prepare a 1:100 dilution of re-suspended culture in yeast assay medium.
5. Dispense 3.5 ul per well of reagents in step 4 in columns 2-48 in a black clear bottom 1536 well plate.
6. Dispense 3.5 ul per well of yeast assay medium in column 1 only.
7. Transfer 23 nl of compound per well.
8. Dispense 3.5 ul per well of yeast assay medium in columns 1-48.
9. Read plate using Viewlux protocol for optical density 600 (OD600) using excitation filter 600nm.
Take `O=[N+]([O-])c1ccc2c(c1)Nc1nc3ccccc3nc1N2`: the “activity, positive = more growth” value is -62.4% (inactive). Consider `O=C(N/N=C/c1cccc(OCc2ccccc2)c1)c1ccc(Br)o1`, for which the “activity, positive = more growth” value was -38.4% (inactive). For `O=C(N/N=C/c1ccccc1O)C1CCCC1`, the “activity, positive = more growth” value was -10.7% (inactive). As for `Cc1cc(Br)ccc1NC(=S)NC1CCCC1`, the “activity, positive = more growth” value was -89.5% (inactive). As to `CCOc1cc(CO)ccc1OCC(=O)N1CCCCC1`, the “activity, positive = more growth” value was 3.05% (inactive). Still for that read-out and setting: to `O=C(CC1N=C2c3ccccc3N=C(SCc3ccccc3Cl)N2C1=O)NCc1ccco1` (centres undefined) belongs 8.45% (inactive); to `Cc1ccc(-n2c(SCC(=O)NCCC3=CCCCC3)nc3n[nH]c(C)c3c2=N)cc1Cl`, -0.553% (inactive); to `CNC(=O)c1sc(Nc2ccc(OCc3ccccc3)cc2)nc1C`, -6.93% (inactive). For `Cc1ccc(-c2csc(-c3c[nH]c4ccccc34)n2)cc1`, the “activity, positive = more growth” value is -6.52% (inactive). For `Cc1cc(=O)[nH]c(SCc2cccc(F)c2)n1`, the “activity, positive = more growth” value is -3.47% (inactive).

As for `CCCc1[nH]nc2c1C(C1CC=CCC1)C(C#N)=C(N)O2` (centres undefined), the “activity, positive = more growth” value is 6.91% (inactive). For the compound `CC(C)(C)c1ccc(SCCc2ccncc2)cc1`, the “activity, positive = more growth” value is -39.6% (inactive). For `COc1ccc(Oc2cn[nH]c2-c2ccc(OC)cc2O)cc1`, the “activity, positive = more growth” value is -65.9% (inactive). For `CC(=O)N1CCc2c(sc(NC(=O)CCS(=O)(=O)c3ccccc3)c2C#N)C1`, the “activity, positive = more growth” value was -4.08% (inactive). As for `NS(=O)(=O)c1cccc(NC(=O)CSc2nc3ccccc3n2-c2ccccc2)c1`, the “activity, positive = more growth” value is 15.1% (inactive). For `CC(C)n1c(COc2ccccc2)nc2ccccc21`, the “activity, positive = more growth” value is -47.3% (inactive). For the compound `Cc1ccc(-n2c(SCC(=O)N3CCC(C(=O)O)CC3)nc3ccccc3c2=O)cc1C`, the “activity, positive = more growth” value was 11.5% (inactive). In the case of `CCCc1[nH]nc2c1C(c1c(C)nn(-c3ccccc3)c1Cl)C(C#N)=C(N)O2` (centres undefined), the “activity, positive = more growth” value is 5.69% (inactive). The same measure, in the same setting: to `Oc1ccccc1-c1cc(-c2ccc(Cl)cc2)n[nH]1` belongs -6.76% (inactive); to `CCCCNC(=O)CSc1nc2n[nH]c(C)c2c(=N)n1-c1cccc(Cl)c1C`, 9.85% (inactive); to `Cn1c(NC(=O)c2ccccc2)nc2ccccc21`, -89.1% (inactive). `O=C(NC(=S)Nc1ccc(Cl)cc1Cl)C1CC1`: the “activity, positive = more growth” value was -10.3% (inactive).

Regarding `Cc1cccc([C@@H]2[C@@H]3C(=O)N(Cc4ccccc4)C(=O)[C@@H]3[C@]3(C)C(=O)N(c4ccc(Br)cc4)C(=O)N23)c1`, the Potency was 11.2 µM (active). On to `CC(=O)c1cccc(OCc2cc(C(=O)NC(C)Cc3cccnc3)no2)c1` (centres undefined), for which the “activity, positive = more growth” value was 1.99% (inactive). For `COc1ccc(-c2nc(CS(=O)CC(=O)NCc3ccccc3)c(C)o2)cc1OC` (centres undefined), the “activity, positive = more growth” value is 2.37% (inactive). Same read-out and setting: to `COC(=O)[C@H](C)[C@H]1C[C@]1(C)[C@H](NC(=O)OCc1ccccc1)c1ccccc1` belongs -66.8% (inactive). Take `COc1cccc(OC)c1C(=O)Nc1nnc(C(C)C)s1`: the Potency is 3.98 µM (active). Regarding `COc1ccc(C(=O)NC(=S)N2CCCCC2c2cccnc2)cc1OC` (centres undefined), the “activity, positive = more growth” value was -12% (inactive). For the compound `COc1ccccc1Cn1c(CO)nc2ccccc21`, the “activity, positive = more growth” value was 2.42% (inactive). As to `CN(C)S(=O)(=O)N1CCC(Oc2cccc(C(=O)NCCCC3CCCC3)c2)CC1`, the “activity, positive = more growth” value was -0.22% (inactive). As to `O=C(Nc1ccccc1)c1ccc2c(c1)OCCCO2`, the “activity, positive = more growth” value is -89.8% (inactive).

`Cn1c(Cc2cccs2)nnc1SCC(=O)Nc1ccccc1`: the “activity, positive = more growth” value was 11.6% (inactive). Regarding `COCCCNc1nc2c(-c3cccc(C)c3)nnn2c2ccc(Cl)cc12`, the “activity, positive = more growth” value is -31.8% (inactive). With `COc1ccc(-c2nc(CS(=O)CC(=O)NCc3ccccn3)c(C)o2)cc1` (centres undefined), the Potency was 14.1 µM (active). Consider `Cc1cccnc1CC(C)NC(=O)c1cc(COc2cncc(Cl)c2)on1` (centres undefined), for which the “activity, positive = more growth” value is -7.9% (inactive). As to `NC(=O)CSC1=Nc2ccccc2C2=NC(CCC(=O)NCc3ccc(F)cc3)C(=O)N12` (centres undefined), the “activity, positive = more growth” value was -1.66% (inactive). As for `Cc1ccc(NS(=O)(=O)c2ccc(-c3coc(C)n3)cc2)c(C)c1`, the “activity, positive = more growth” value was 4.83% (inactive). Consider `Cn1c(CSCC(=O)Nc2ccccc2)nnc1SCc1ccccc1`, for which the “activity, positive = more growth” value is -3.56% (inactive). As to `O=c1c2ccccc2ncn1/N=C/c1ccccc1`, the “activity, positive = more growth” value is -8.05% (inactive). Consider `O=C(CSc1ccc(-c2ccccn2)nn1)Nc1ccccc1`, for which the “activity, positive = more growth” value was -103% (inactive). `COc1ccc(CNC(=O)C(c2ccc(O)cc2)N(Cc2ccco2)C(=O)c2snc(C(N)=O)c2N)cc1` (centres undefined): the “activity, positive = more growth” value is 12.4% (inactive). Turning to `Cc1ccc(N(Cc2cc(=O)[nH]c3ccccc23)C(=O)CCl)cc1`, the “activity, positive = more growth” value was 2.46% (inactive).

For the compound `CC(C)OCC(O)CN1CCN(C(c2ccccc2)c2ccccc2)CC1` (centres undefined), the “activity, positive = more growth” value was 0.765% (inactive).

Take `CN(C)c1ccc(/C=C/C(=O)c2ccc(C(C)(C)C)cc2)cc1[N+](=O)[O-]`: the Potency is 12.6 µM (active).

Take `Cc1cccc(-n2c(SCC(=O)Nc3cccc(S(=O)(=O)NC4=NCCCCC4)c3)nc3ccccc3c2=O)c1C`: the Potency is 22.4 µM (active). As for `COc1ccccc1-c1noc(CSc2nc(C)cc(=O)[nH]2)n1`, the “activity, positive = more growth” value was 1.14% (inactive). Consider `O=C(CCS(=O)(=O)c1ccccc1)Nc1nc2c(s1)CCCC2`, for which the “activity, positive = more growth” value was -11.9% (inactive). On to `COc1ccc(C(=O)CC(=O)c2ccc(C)cc2)c(O)c1`, for which the “activity, positive = more growth” value was -8.33% (inactive). Consider `O=c1cc(O)nc(SCc2ccccc2Cl)[nH]1`, for which the Potency was 5.01 µM (active). Take `COc1ccc(C(=O)CC(=O)C(=O)Nc2cc([N+](=O)[O-])ccc2OC)cc1`: the “activity, positive = more growth” value is 8.6% (inactive). `N#Cc1c(-c2cccs2)nc(SCC(=O)c2ccc(Br)cc2)[nH]c1=O`: the Potency is 3.16 µM (active). Take `C1=C(N2CCOCC2)/C(=C/c2nc3ccccc3[nH]2)CC1`: the Potency was 3.98 µM (active).

As for `CCN(CC(=O)Nc1ccc(C)c(S(=O)(=O)N(C)C)c1)Cc1ccccc1`, the “activity, positive = more growth” value is -2.09% (inactive). The same measure, in the same setting: to `CCCn1c(=N)n(CC(=O)c2ccc(Cl)c(Cl)c2)c2ccccc21` belongs -0.19% (inactive).

These data come from PubChem BioAssay AID2326 (National Center for Advancing Translational Sciences (NCATS), 2010).
